Here are results for 32 molecules from PubChem BioAssay (NCATS).

Holding throughout (test): qHTS profiling for inhibitors of Plasmodium falciparum proliferation (AID 504749); further: nearly all actives have a fitted effect of over 60% in size
Holding throughout (settings): P. falciparum in erythrocytes, SYBR Green DNA, 72 h; series mostly up to 28.7 µM
A general note: In qHTS, concentration-response curves come from the screen itself.

The test system of one experiment is CP192. In a few lines: (§1)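 P. falciparum-infected erythrocytes (0.3% parasitemia, 2.5% hematocrit final) were exposed to compounds for 72 h at 37 C in 5% CO2, then lysed with SYBR Green buffer overnight at room temperature; parasite DNA fluorescence was normalized to artemisinin and DMSO controls.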
Another experiment concerns CP194. The essentials:
as §1

Another experiment has as its system CP201. In a few lines: as §1
Another experiment deals with CP203. In a few lines: as §1
For a further experiment, the system named is CP211. In a few lines: as §1
In the next experiment the test system is CP215. In a few lines:
as §1

Another experiment has as its system CP217. In a few lines:
as §1

In a further experiment the test system is CP238. In a few lines:
as §1

The next experiment deals with CP247. The essentials:
as §1

The next experiment deals with CP237. In a few lines:
as §1

Inconclusive results are not listed. Active and inactive are the calls of the source. The call rests on the fitted dose curve; in most records, active means well fitted inhibition curve with a large enough effect; inconclusive means small, poorly fitted or top-dose-only effect; inactive means flat fitted curve, though single readings scatter.
Potency means the concentration at half of the fitted maximal effect.

In the case of `COC1=CC=C2[C@H]3Cc4ccc(OC)c5c4[C@@]2(CCN3C)[C@H]1O5`, the Potency entry in the experiment with CP192, in the experiment with CP194, with CP201, in the experiment on CP203, in the experiment with CP211 and with CP215 was “inactive” each time. Further, the Potency entry in the experiment with CP217, in the experiment on CP238 and in the experiment with CP247 was “inactive” each time.
`C[N+]1(C)C2CCC1CC(OC(=O)c1c[nH]c3ccccc13)C2` (stereo unspecified): the Potency result with CP192, in the experiment on CP194, with CP201, with CP203, in the experiment with CP211 and in the experiment on CP215 was “inactive” in each case. Moreover, the Potency result in the experiment on CP217, with CP237, with CP238 and in the experiment on CP247 was “inactive” in each case.
With `O=C(CCl)c1ccc(Oc2ccc(C(=O)CCl)cc2)cc1`, the Potency result in the experiment on CP192, in the experiment with CP194, with CP201, in the experiment with CP203, with CP211 and in the experiment on CP215 was “inactive” in each case. Moreover, the Potency result in the experiment with CP217, with CP237, in the experiment on CP238 and with CP247 was “inactive” each time.
Consider `Clc1ccccc1Cl`, for which the Potency entry in the experiment on CP192, in the experiment with CP194, in the experiment on CP201, in the experiment on CP203, in the experiment with CP211 and in the experiment with CP215 was “inactive” throughout. In addition, the Potency result in the experiment with CP217, in the experiment with CP237, with CP238 and in the experiment on CP247 was “inactive” in each case.
Turning to `Cn1sc(Cl)cc1=O`, the Potency entry in the experiment with CP192, in the experiment with CP194, in the experiment on CP201, with CP203, in the experiment with CP211 and in the experiment with CP215 was “inactive” throughout. In addition, the Potency result in the experiment on CP217, in the experiment on CP237, in the experiment with CP238 and in the experiment with CP247 was “inactive” in each case.
Take `FC(F)OC(F)(F)C(F)Cl` (stereo unspecified): the Potency result with CP192, in the experiment with CP194, with CP201, with CP203, in the experiment on CP211 and in the experiment with CP215 was “inactive” throughout. Further, the Potency result in the experiment with CP217, with CP237, in the experiment on CP238 and with CP247 was “inactive” in each case.
`N#CN`: the Potency entry with CP192, in the experiment on CP194, with CP201, in the experiment with CP203, in the experiment with CP211 and in the experiment on CP215 was “inactive” each time. Besides, the Potency entry in the experiment with CP217, in the experiment with CP237, in the experiment with CP238 and in the experiment on CP247 was “inactive” throughout.
As for `C[C@]12CCC(=O)C[C@@H]1CC[C@@H]1[C@@H]2CC[C@]2(C)[C@@H](O)CC[C@@H]12`, the Potency result in the experiment on CP192, in the experiment with CP194, in the experiment with CP201, with CP203, with CP211 and with CP215 was “inactive” throughout. Besides, the Potency entry with CP217, in the experiment with CP237, in the experiment with CP238 and in the experiment on CP247 was “inactive” throughout.
On to `O=c1[nH]c(=O)n(Cl)c(=O)n1Cl`, for which the Potency result in the experiment on CP192, in the experiment on CP194, in the experiment on CP201, in the experiment on CP203, with CP211 and with CP217 was “inactive” throughout. Also, the Potency entry with CP237, in the experiment with CP238 and in the experiment with CP247 was “inactive” each time.
Regarding `[Cl-].[Cl-].[Hg+2]`, the Potency entry in the experiment on CP192, in the experiment on CP203 and with CP215 was “inactive” throughout. The Potency was 8.91 µM (active) in the experiment on CP217 and 10 µM (active) in the experiment on CP238.
Take `CCOc1ccc2c3c1O[C@H]1[C@@H](O)C=C[C@H]4[C@@H](C2)N(C)CC[C@@]341`: the Potency entry with CP192, in the experiment with CP201, with CP217, with CP237, with CP238 and in the experiment with CP247 was “inactive” throughout.
Take `COc1ccc2c3c1O[C@H]1C(=O)CC[C@H]4[C@@H](C2)N(C)CC[C@]314`: the Potency result with CP192, in the experiment with CP194, with CP201, with CP203, with CP211 and in the experiment on CP217 was “inactive” each time. For the same molecule, the Potency entry with CP237, in the experiment on CP238 and with CP247 was “inactive” in each case.
`C[CH2][Hg][S]c1ccccc1C(=O)O`: the Potency in the experiment with CP192 is 4.78 µM (active); with CP194, 3.01 µM (active); in the experiment on CP201, 4.26 µM (active); in the experiment with CP211, 4.26 µM (active); with CP215, 1.51 µM (active); with CP217, 3.98 µM (active). Also, the Potency in the experiment with CP237 was 1.26 µM (active); in the experiment on CP238 it was 3.55 µM (active); in the experiment with CP247, 3.16 µM (active).
Regarding `CN1C2CCC1CC(OC(c1ccccc1)c1ccc(Cl)cc1)C2` (stereo unspecified), the Potency in the experiment with CP194 was 10.7 µM (active); with CP203, 12 µM (active); in the experiment on CP211, 15.1 µM (active); in the experiment on CP215 it was 10.7 µM (active); with CP217, 7.08 µM (active); in the experiment on CP237, 11.2 µM (active). Further, the Potency in the experiment on CP238 and in the experiment on CP247 was 10 µM (active) throughout.
Consider `O=C(NC(=O)c1c(F)cccc1F)Nc1ccc(Cl)c(Oc2ncc(C(F)(F)F)cc2Cl)c1`, for which the Potency entry in the experiment on CP192, in the experiment with CP194, in the experiment with CP201, with CP203, with CP211 and with CP217 was “inactive” in each case. Also, the Potency result in the experiment with CP237, in the experiment with CP238 and in the experiment on CP247 was “inactive” throughout.
`COc1ccc2c(c1OC)C(=O)OC2C1c2cc3c(cc2CCN1C)OCO3` (stereo unspecified): the Potency entry in the experiment on CP217, in the experiment with CP237 and with CP247 was “inactive” in each case.
On to `CCC1C(C)=NN=C(c2ccc(OC)c(OC)c2)c2cc(OC)c(OC)cc21` (stereo unspecified), for which the Potency result in the experiment on CP192, with CP194, with CP201, in the experiment on CP203, in the experiment on CP217 and in the experiment on CP238 was “inactive” in each case. In addition, the Potency entry with CP247 is “inactive”.
Regarding `C=CCC1(C(C)CCC)C(=O)N=C(S)NC1=O` (stereo unspecified), the Potency result in the experiment on CP217, in the experiment with CP237, in the experiment on CP238 and in the experiment on CP247 was “inactive” each time.
With `O=C1CN=C(c2ccccc2)c2cc(Cl)ccc2N1CC1CC1`, the Potency entry with CP192, in the experiment on CP194, with CP201, in the experiment on CP211, in the experiment with CP215 and with CP217 was “inactive” throughout. In addition, the Potency entry in the experiment with CP237 and in the experiment on CP238 was “inactive” in each case.
`CCN(CC)C(=O)/C(Cl)=C(\C)OP(=O)(OC)OC`: the Potency result in the experiment with CP217, in the experiment on CP237, in the experiment with CP238 and in the experiment with CP247 was “inactive” in each case.
`CN1CCCC(=C(c2cccs2)c2cccs2)C1`: the Potency entry with CP192 and in the experiment with CP201 was “inactive” throughout. The Potency in the experiment on CP237 was 4.47 µM (active).
On to `CCOP(=O)(OCC)O/C(=C/Cl)c1ccc(Cl)cc1Cl`, for which the Potency entry in the experiment on CP192, with CP201, with CP237 and in the experiment on CP238 was “inactive” each time.
For `CNC(=O)OCC[N+](C)(C)C`, the Potency result in the experiment with CP192, in the experiment with CP194, with CP201, in the experiment on CP203, in the experiment on CP215 and in the experiment on CP217 was “inactive” each time. Besides, the Potency result with CP237, with CP238 and in the experiment with CP247 was “inactive” throughout.
As to `CN1[C@@H]2CC[C@H]1CC(OC1c3ccccc3CCc3ccccc31)C2` (stereo partly specified), the Potency result in the experiment on CP192, with CP201 and with CP215 was “inactive” throughout. Besides, the Potency with CP217 is 3.16 µM (active).
`Oc1cccc[c]1[Hg][Cl]`: the Potency was 15.1 µM (active) in the experiment with CP192; 9.53 µM (active) in the experiment on CP211; 10.7 µM (active) with CP215; 8.91 µM (active) with CP217; 10 µM (active) with CP237; 11.2 µM (active) in the experiment with CP238. For the same molecule, the Potency in the experiment on CP247 was 8.91 µM (active).
Regarding `CCC1(c2ccccc2)C(=O)NC(=O)NC1=O`, the Potency entry in the experiment with CP194, with CP201, in the experiment on CP203, with CP211, in the experiment on CP215 and in the experiment on CP217 was “inactive” in each case. In addition, the Potency entry with CP237, in the experiment with CP238 and in the experiment on CP247 was “inactive” in each case.
With `F/C(COc1ccc2c(c1)[nH]c1ccccc12)=C1/CN2CCC1CC2`, the Potency entry with CP201 and with CP215 was “inactive” in each case. Further, the Potency in the experiment on CP237 was 6.31 µM (active); in the experiment on CP238, 11.2 µM (active).
Take `CCC1(c2ccccc2)C(=O)NC(=O)N(C)C1=O` (stereo unspecified): the Potency result with CP192, in the experiment on CP194, in the experiment on CP201, in the experiment with CP203, in the experiment on CP211 and with CP217 was “inactive” throughout. The Potency result in the experiment on CP237, with CP238 and in the experiment on CP247 was “inactive” each time.
In the case of `C[C@@H](Cc1ccccc1)NCCC(c1ccccc1)c1ccccc1`, the Potency result with CP192, with CP201, in the experiment on CP211, in the experiment on CP215, in the experiment on CP237 and in the experiment with CP238 was “inactive” in each case.
For the molecule `CCCC(=O)OC(C(Cl)(Cl)Cl)P(=O)(OC)OC` (stereo unspecified), the Potency result in the experiment on CP192, in the experiment on CP194, in the experiment on CP201, with CP203, in the experiment on CP217 and with CP237 was “inactive” in each case. The Potency entry in the experiment with CP238 and with CP247 was “inactive” in each case.
For the molecule `CCCN1CCCC2Cc3[nH]ncc3CC21` (stereo unspecified), the Potency result in the experiment on CP217, in the experiment with CP237, with CP238 and with CP247 was “inactive” in each case.
With `Oc1cc(Cl)c(Cl)cc1Cl`, the Potency entry with CP192, in the experiment with CP194, in the experiment with CP201, in the experiment with CP211, with CP215 and in the experiment with CP217 was “inactive” in each case. In addition, the Potency entry in the experiment with CP237, in the experiment on CP238 and in the experiment on CP247 was “inactive” each time.
